The term AC50 denotes the midpoint of the concentration-response curve, whichever way the signal moves.

Molecules are shown by their SMILES. Hit rate of the full screen: of about 16,000 compounds, about 5,700 (36%) were called active. Roughly 24% stayed inconclusive and do not appear here. Calls follow the shape of the dose curve; as a rule, active = well fitted curve in the direction sought with a large enough effect; inconclusive = small, poorly fitted or top-dose-only effect, or effect the other way; inactive = no such curve, though single readings can be large or run the other way. Some of the results follow.
% is scaled to controls: 0 for no effect and ±100 for the full control effect.

Cytochrome P450 1A2 (Homo sapiens), sequence (P05177 whole entry, looked up): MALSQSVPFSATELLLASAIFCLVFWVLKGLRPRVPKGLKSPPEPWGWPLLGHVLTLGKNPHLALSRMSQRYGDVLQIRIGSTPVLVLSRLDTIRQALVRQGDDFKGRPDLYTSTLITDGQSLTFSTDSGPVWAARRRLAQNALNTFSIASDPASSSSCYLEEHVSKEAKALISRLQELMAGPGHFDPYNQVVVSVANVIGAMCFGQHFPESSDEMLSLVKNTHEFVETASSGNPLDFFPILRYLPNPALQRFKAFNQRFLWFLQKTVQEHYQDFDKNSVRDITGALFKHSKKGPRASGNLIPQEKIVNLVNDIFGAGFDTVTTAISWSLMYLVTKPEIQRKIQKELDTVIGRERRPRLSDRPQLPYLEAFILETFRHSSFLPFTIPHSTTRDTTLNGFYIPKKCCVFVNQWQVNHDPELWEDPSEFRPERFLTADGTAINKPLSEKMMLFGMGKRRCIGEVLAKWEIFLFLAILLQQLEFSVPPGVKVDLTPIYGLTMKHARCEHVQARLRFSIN

This experiment concerns the target Cytochrome P450 1A2 (Homo sapiens) (UniProt P05177). Nature of the experiment: Cytochrome panel assay with activity outcomes. To be noted: recombinant CYP, pro-luciferin dealkylation, luminescence, p450-cyp1a2; series mostly up to 57.1 µM; activity, negative = inhibition: at the top concentration.
On to `Cc1ccc(NC(=O)c2cc(N3C(=O)C4CC=CCC4C3=O)ccc2N2CCOCC2)cc1Cl` (configuration not stated), for which the AC50 is 6.31 µM (active).
On the same count and under the same terms, to `CC(=O)c1cccc(NC(=O)CCC2CCCC2)c1` belongs 3.55 µM (active).
For the compound `CCn1c(CCNC(=O)c2ccc(Cl)cc2Cl)n[nH]c1=S`, the “activity, negative = inhibition” value is 2.13% (inactive).
The same measure, in the same setting: with `CCOC(=O)NNC1CC(=O)N(c2ccc(OC)cc2)C1=O` (configuration not stated) the figure was -9.03% (inactive); with `CN(C)C(N)=NCCC[C@H](N)C(=O)O`, 1.02% (inactive).
In the case of `CCNc1ncc2nc(-c3ccccc3)c(=O)n(CCOC)c2n1`, the AC50 is 3.16 µM (active).
Turning to `COC(=O)C1=C(C)[C@@H](O)[C@@H](C)[C@H](c2c(OC)c(OC)c(C)c(OC)c2OC)O1`, the activity, negative = inhibition is -10.1% [at 11.4 µM] (inactive).
Take `Cc1c(C(=O)Nc2ccc(OCc3ccccc3)cc2)cccc1[N+](=O)[O-]`: the AC50 result was “inactive”.
For the compound `CC1(C)CC(=O)c2cn3ncnc3nc2C1`, the “activity, negative = inhibition” value is -18.9% (inactive).
For `Cc1ccc(S(=O)(=O)ON=C2CCN(S(=O)(=O)c3ccccc3)CC2)cc1`, the “activity, negative = inhibition” value was 13.2% (inactive).
Same read-out and setting: with `CN(C)C(=O)c1ccc(-c2ccc3ncnc(N4CCOCC4)c3c2)cc1` the figure was -16.8% (inactive); with `O=C(Nc1c2c(nn1-c1ccc(F)cc1)CS(=O)(=O)C2)C12CC3CC(CC(C3)C1)C2`, -9.18% (inactive).
With `CC1=Nc2ccccc2/C1=C\c1nc(-c2ccc(C(F)(F)F)cc2)oc1O`, the AC50 was 0.891 µM (active).
Regarding `Cn1c(=O)c2cn(-c3ccccc3)cc2n(C)c1=O`, the AC50 was 1.78 µM (active).
On to `O=C(NNC(=O)c1ccncc1)c1ccncc1`, for which the “activity, negative = inhibition” value was -7.18% [at 11.4 µM] (inactive).
The same measure, in the same setting: to `CC(=O)Nc1c(S(=O)(=O)c2ccccc2)c2nc3ccccc3nc2n1Cc1ccccc1` belongs -16% (inactive); to `O=C(c1ccc(Cl)cc1)N1CCN(c2cc(=O)[nH]nc2-c2ccccc2)CC1`, 0.0427% (inactive).
`COc1ccccc1CNc1ccnc(-c2ccoc2)n1`: the AC50 is 1.58 µM (active).
Turning to `CC(C)(C)c1ccc(C(=O)c2c[nH]c(C(=O)NCCCn3ccnc3)c2)cc1`, the AC50 is 5.62 µM (active).
In the case of `CNC(=O)Oc1ccc2c(c1)[C@@]1(C)CCN(C)[C@@H]1N2C`, the “activity, negative = inhibition” value is -15.8% (inactive).
As for `COc1cc(Cl)c(C)cc1NC(=O)CNC(=O)Cn1cnc2ccccc2c1=O`, the “activity, negative = inhibition” value was -7.13% (inactive).
For `CO/N=C1/c2cc(OC)ccc2O[C@@H](c2cccc(OC)c2)[C@H]1O`, the “activity, negative = inhibition” value is -7.77% [at 11.4 µM] (inactive).
Same read-out and setting: to `CC1=C/C(=N/O)C([C@H]2C=C(C)CC(C)(C)[C@@H]2O)C(C)(C)C1` (some centres not stated) belongs -5.85% [at 11.4 µM] (inactive).
Consider `O=C(Nc1cccc(NC(=O)c2ccc(-c3cccc(Br)c3)o2)c1)c1ccco1`, for which the AC50 was 3.16 µM (active).
In the case of `CCNc1ncc2nc(-c3cccs3)c(=O)n(CCc3ccccc3)c2n1`, the AC50 was 10 µM (active).
With `CCOc1ccc(-n2c(SCC(=O)Nc3ccc4c(c3)OCCO4)nc3c(c2=O)SCC3)cc1`, the “activity, negative = inhibition” value is -12.3% (inactive).
As to `CCCc1cc(=O)oc2c(CN3CCOCC3)c(O)ccc12`, the concentration at half-maximal activity (AC50) is 14.1 µM (active).

Source of the values: PubChem BioAssay AID1851 (National Center for Advancing Translational Sciences (NCATS), 2009).
